The results in this text go back to PubChem BioAssay.

The nature of experiment [1]: blockers of polyQ-driven CASP3 activation – cell-based (AID 1583). To be noted: polyglutamine-induced caspase-3 activation, cell assay; stronger effect = higher value;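 tested at 10 µM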.
Experiment [2] is described as follows: yeast 75Q aggregation reduction – 75Q-TubU reporter (AID 1593). To be noted: Yeast 75Q polyglutamine aggregation reporter.
A short description of experiment [3]: restoration of touch response, mutant HTT neurons – whole organism, C. elegans mechanosensory neurons, N-terminal huntingtin (AID 1599). To be noted: C. elegans polyQ-huntingtin mechanosensory neurons, stronger effect = higher value.
The nature of experiment [4]: blockers of cytochrome c efflux from mitochondria – biochemical, purified mitochondria (AID 1603).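 Also: mouse liver mitochondria challenged with calcium chloride; signal normalized to the plate average as 100%.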 To be noted: stronger effect = lower value.
Experiment [5] can be described thus: polyglutamine aggregate formation blockers (AID 1604). Particulars: polyglutamine-induced protein aggregation inhibition assay; stronger effect = higher value; tested at 2.5 µM.
Experiment [6] in a line: glutamate transport activators, MN-1 cells, MN-1 cell line (AID 1612).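 Also: tested at 1 µM final; 0% = mean of DMSO vehicle wells on each plate; positive means more glutamate uptake than control and negative means less.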 To be noted: MN-1 motor neuron cells, stronger effect = higher value.
A short description of experiment [7]: GFP-Q80 aggregate reduction, neuronal-like cells, cell-based, NGF-treated PC12, GFPQ80 (AID 1614).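 Also: lower means fewer inclusions and 0 means no inclusions at all.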 To be noted: PC12 NGF-treated GFP-polyQ80 inclusion reduction.
Experiment [8] can be described thus: 75Q-TubH aggregate inhibition, S. cerevisiae, yeast (AID 1616). Particulars: S. cerevisiae 75Q-TubH polyglutamine aggregation suppression; stronger effect = higher value.
The nature of experiment [9]: compounds altering viability of human ES cells (AID 493140; call rule not given here;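 also: cells exposed to compounds for four days before counting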). Particulars: human embryonic stem cell survival screen; stronger effect = higher value.
The target of experiment [10] is 6-phosphogluconate dehydrogenase, decarboxylating (Homo sapiens) (UniProt P52209). Put plainly: inhibition of human phosphogluconate dehydrogenase – biochemical, recombinant enzyme, NADPH absorbance, primary screen (AID 1159550;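 active = at least 20% inhibition of 6-phosphogluconate dehydrogenase activity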). Particulars: recombinant 6PGD, NADPH absorbance 341 nm; at 10 µM; stronger effect = higher value.
The nature of experiment [11]: EMT-state selective cytotoxicity in co-culture – imaging, PC-3E GFP, TEM4-18 mCherry, primary screen (AID 1345086;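 active = compounds killing one labelled cell type while sparing the other, by normalised counts and ratio limits, not self-fluorescent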;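 as to all read-outs here: cells exposed to compound for 72 h before imaging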;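 as to red/green cell ratio (normalised): normalised mesenchymal count divided by normalised epithelial count so high means epithelial killing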). To be noted: PC-3E GFP / TEM4-18 mCherry co-culture, imaging cell counts, at 1 µM; for red/green cell ratio (normalised): actives lie on both sides, counts scaled to control wells, 1 = unselective.
The nature of experiment [12]: viability loss with induced miR-34 in A549 – imaging, A549 dox-inducible miR-34, nuclei and caspase counts, primary screen (AID 1347080). To be noted: A549 miR-34 inducible, Hoechst nuclei count, 48 h.
Experiment [13] addresses NAD(+) hydrolase SARM1 (Homo sapiens) (UniProt Q6SZW1). Put plainly: blocking NAD cleavage by SARM1 SAM-TIR – cell lysate, NAD-Glo luminescence (AID 1508614;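 active = compound whose remaining NAD level is above about 45 nM, limit read from the data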;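 also: higher remaining NAD means stronger inhibition of SARM1 NADase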). Particulars: SAM-TIR HEK293T lysate NADase, at 1 µM, stronger effect = higher value.
Experiment [14] deals with Mitogen-activated protein kinase 7 (Homo sapiens) (UniProt Q13164). Put plainly: Gal4-ERK5 driven luciferase induction – cell-based, HTS, primary screen (AID 1508626;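 active = luciferase signal above three times the same-plate solvent-only control wells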;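 also: luciferase driven by Gal4-ERK5 fusion binding five Gal4 sites before minimal TATA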). Particulars: HeLa Gal4-ERK5 transactivation, 18 h, at 5 µM, stronger effect = higher value.
Experiment [15] can be described thus: compounds altering circadian rhythm period length – cell-based, LOPAC library, luminescence reporter (AID 2774; call rule not given here;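 also: values are relative to mean of DMSO wells on each plate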). Particulars: circadian reporter cells, at 7 µM, actives lie on both sides.
Experiment [16] can be described thus: blockers of cellular phospholipid synthesis – cell-based, LOPAC library, screen 4, primary screen (AID 1347384; call rule not given here). To be noted: animal cells, phospholipid biosynthesis inhibition screen; at 10 µM.
Experiment [17] is described as follows: galactose survival enhancers in mitochondrial complex I cybrids – cell-based, galactose medium, ATP luminescence, primary screen (AID 1645843;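 active = z-score of at least 1.8 in each of two replicates, scored against plate mean and spread of sample wells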;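 also: positive z means more ATP and so rescue of galactose-driven cybrid death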). Particulars: complex I mutant cybrid cells, 72 h, stronger effect = higher value.
Experiment [18] in a line: P. berghei load reduction in hepatocytes – cell-based, HepG2, luciferase luminescence, HepG2 viability, primary screen (AID 624349; in the data active = parasite load remaining mostly below about 12%, no sharp cut-off; inactive = mostly above about 10%;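 also: 100% = mean of DMSO negative control wells on the same plate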). Particulars: P. berghei liver stage in HepG2, luciferase luminescence, concentration not given here; parasite load remaining: stronger effect = lower value; viability: measured here: HepG2 viability without parasites.
A short description of experiment [19]: MELAS cybrid and Rieske KO viability enhancers – cell-based, MELAS cybrids, Rieske KO mouse fibroblasts, CellTiter-Glo, primary screen (AID 1508586;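 active = mean z-score across replicates of 1.96 or higher in either the MELAS or the Rieske mutant cell line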;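 also: z relative to plate mean and SD of compound and empty wells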). To be noted: low glucose. Background: ATP-based viability assays read luminescence as a measure of living cells.
The mark [20] stands for this setting: measured here: epithelial PC-3E GFP cell survival.
Where [21] appears, read: measured here: mesenchymal TEM4-18 mCherry cell survival.
Where [22] appears, read: stronger effect = lower value, cell number ratio, induced over uninduced.
The mark [23] stands for this setting: measured here: relative caspase fold change +Dox/-Dox.
Where [24] appears, read: measured here: total cells with miR-34 induction, stronger effect = lower value.
[25] abbreviates: measured here: total cells without miR-34 induction.
[26] abbreviates: MELAS cybrid survival, CellTiter-Glo 48 h, stronger effect = higher value.
Setting [27] is: Rieske KO mouse fibroblast survival, CellTiter-Glo 72 h.

“And” between values parts separate entries of the source, which are not always exact repeats. Equal entries are not always repeated. For some assays here: Results with a measured potency or affinity are listed apart. The source made the active and inactive calls.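 The calls were made as follows, unless noted: active = compounds whose cell count with miR-34 switched on is under 0.7 times the count with it off; inactive = the rest.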 Peptide text beside a SMILES is read from it.

Sequence of 6-phosphogluconate dehydrogenase, decarboxylating (Homo sapiens) (P52209 whole entry, looked up): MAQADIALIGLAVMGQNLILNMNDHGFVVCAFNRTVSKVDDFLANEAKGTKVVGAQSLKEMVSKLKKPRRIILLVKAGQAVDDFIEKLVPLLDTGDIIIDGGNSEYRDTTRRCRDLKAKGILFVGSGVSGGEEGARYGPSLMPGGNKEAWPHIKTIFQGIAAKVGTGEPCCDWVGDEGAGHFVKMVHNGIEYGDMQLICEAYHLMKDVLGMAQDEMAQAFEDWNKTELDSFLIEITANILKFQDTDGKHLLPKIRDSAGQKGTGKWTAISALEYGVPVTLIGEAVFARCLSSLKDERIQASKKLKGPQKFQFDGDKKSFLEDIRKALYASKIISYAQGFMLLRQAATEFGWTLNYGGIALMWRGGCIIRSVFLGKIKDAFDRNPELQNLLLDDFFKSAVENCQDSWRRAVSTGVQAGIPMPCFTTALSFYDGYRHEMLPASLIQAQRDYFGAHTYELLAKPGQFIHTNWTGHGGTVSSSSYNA
Sequence of Mitogen-activated protein kinase 7 (Homo sapiens) (Q13164 whole entry, looked up, the tested form may be a part): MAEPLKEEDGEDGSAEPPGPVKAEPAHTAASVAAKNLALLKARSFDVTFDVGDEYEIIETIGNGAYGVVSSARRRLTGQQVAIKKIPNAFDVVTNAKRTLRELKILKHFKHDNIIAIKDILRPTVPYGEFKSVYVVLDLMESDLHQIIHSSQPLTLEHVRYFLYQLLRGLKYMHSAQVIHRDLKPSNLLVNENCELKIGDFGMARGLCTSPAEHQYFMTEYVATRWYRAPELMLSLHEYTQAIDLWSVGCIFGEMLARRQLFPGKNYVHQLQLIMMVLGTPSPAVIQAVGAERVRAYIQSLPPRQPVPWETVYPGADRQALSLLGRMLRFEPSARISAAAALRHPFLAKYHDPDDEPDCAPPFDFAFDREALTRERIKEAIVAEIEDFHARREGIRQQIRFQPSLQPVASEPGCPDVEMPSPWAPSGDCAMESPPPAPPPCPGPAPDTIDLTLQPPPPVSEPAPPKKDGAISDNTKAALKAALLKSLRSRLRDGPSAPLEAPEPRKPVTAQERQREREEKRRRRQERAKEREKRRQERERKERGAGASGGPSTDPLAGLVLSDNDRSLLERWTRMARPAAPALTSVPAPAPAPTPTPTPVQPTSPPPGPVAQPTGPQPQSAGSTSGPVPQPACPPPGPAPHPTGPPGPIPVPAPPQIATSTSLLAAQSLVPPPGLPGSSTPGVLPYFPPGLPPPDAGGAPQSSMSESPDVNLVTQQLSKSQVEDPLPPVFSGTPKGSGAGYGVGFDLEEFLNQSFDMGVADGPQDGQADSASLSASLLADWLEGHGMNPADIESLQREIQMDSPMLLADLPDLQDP
Sequence of NAD(+) hydrolase SARM1 (Homo sapiens) (Q6SZW1 whole entry, looked up, the tested form may be a part): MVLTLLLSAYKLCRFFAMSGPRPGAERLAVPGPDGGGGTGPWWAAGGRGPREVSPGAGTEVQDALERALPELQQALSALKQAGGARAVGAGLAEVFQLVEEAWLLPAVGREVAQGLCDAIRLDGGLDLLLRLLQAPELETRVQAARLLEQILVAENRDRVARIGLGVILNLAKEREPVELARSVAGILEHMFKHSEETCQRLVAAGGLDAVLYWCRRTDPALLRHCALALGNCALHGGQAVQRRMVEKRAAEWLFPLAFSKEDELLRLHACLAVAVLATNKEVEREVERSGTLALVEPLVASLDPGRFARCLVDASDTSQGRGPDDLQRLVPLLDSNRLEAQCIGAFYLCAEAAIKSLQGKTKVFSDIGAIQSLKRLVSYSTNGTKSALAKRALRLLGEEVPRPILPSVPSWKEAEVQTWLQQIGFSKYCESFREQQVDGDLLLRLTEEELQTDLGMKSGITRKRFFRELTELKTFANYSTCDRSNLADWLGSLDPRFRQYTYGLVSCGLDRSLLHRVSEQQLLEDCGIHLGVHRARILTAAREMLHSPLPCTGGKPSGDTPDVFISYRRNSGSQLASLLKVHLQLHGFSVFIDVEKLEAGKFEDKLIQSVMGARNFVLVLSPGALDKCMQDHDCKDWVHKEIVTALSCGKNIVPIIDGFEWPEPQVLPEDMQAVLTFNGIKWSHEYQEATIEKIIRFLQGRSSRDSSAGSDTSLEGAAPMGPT

Turning to `O=C(/C=C/C=C/c1ccc2c(c1)OCO2)N1CCCCC1`, the inhibition (in general, the change of the read-out against control, counted positive when it falls) in [1] was -11.5%; in experiment [10] it was 0.86% (inactive). In addition, the score in experiment [2] stood at 0.85. In [3], the rescue above control was 3.18. For the same compound, the cytochrome c release ratio in experiment [4] is 0.68. For the same compound, the inhibition of aggregation in experiment [5] turned out to be 51%. Also, the glutamate uptake change in experiment [6] worked out at 10.6%. The inclusion score in experiment [7] was found to be 2. Also, the aggregation suppression score in experiment [8] was determined as 0.367. The survival in experiment [9] is 6.58 (inactive). For the same compound, the red/green cell ratio (normalised) in experiment [11] was 0.95 (inactive). For the same compound, the figures for the normalised cell number in experiment [11] (setting [20]) and in experiment [11] (setting [21]) were 1.26 and 1.2, respectively. Further, the fold change in experiment [12] (setting [22]) was 0.898 (inactive) and 0.941 (inactive); in experiment [12] (setting [23]), 1.07 and 2.41. Besides, the cell count in experiment [12] (setting [24]) is 7720 and 10400; in [12] (setting [25]), 8590 and 11100. Besides, the remaining NAD in experiment [13] was 10 nM (inactive). In addition, the luciferase signal in experiment [14] is 80 AU (inactive).

Turning to `O=C(O)/C=C/c1ccc(O)c(O)c1`, in experiment [15], the period change is 0.055 h (inactive). For the same compound, the inhibition in experiment [10] is 7.04% (inactive). The red/green cell ratio (normalised) in [11] was 1.06 (inactive). Further, the normalised cell number in experiment [11] (setting [20]) stood at 1; in experiment [11] (setting [21]), 1.06. Besides, the fold change is 0.967 (inactive) and 0.99 (inactive) in [12] (setting [22]); 2.48 and 1.11 in experiment [12] (setting [23]). The cell count is 10100 and 5830 in [12] (setting [24]); 10400 and 5890 in [12] (setting [25]). Besides, in [16], the compound was classed as inactive. Also, in experiment [14], the luciferase signal was 32 AU (inactive). For the same compound, the z-score in experiment [17] was -0.81 (inactive).

As for `O=c1c(O)c(-c2ccc(O)cc2O)oc2cc(O)cc(O)c12`, the inhibition in experiment [1] was -17.6%; in experiment [10], -23.3% (inactive). Further, the score in experiment [2] came out at 1.66. For the same compound, the rescue above control in experiment [3] is -6.82. For the same compound, in [4], the cytochrome c release ratio amounted to 0.57. This compound also had an inhibition of aggregation in experiment [5] of 49%. For the same compound, in [6], the glutamate uptake change was -11.3%. Besides, the inclusion score in experiment [7] was 2. In experiment [8], this compound showed an aggregation suppression score of 0.872. Besides, in experiment [15], the period change is 0.015 h (inactive). In [18], the parasite load remaining is 81.2% (inactive). The viability – broadly, a read-out of living cells in per cent, often relative to untreated cells – in experiment [18] is 66.9%. In addition, in experiment [11], the red/green cell ratio (normalised) was 0.97 (inactive). For the same compound, the normalised cell number was found to be 1.01 in experiment [11] (setting [20]) and 0.98 in experiment [11] (setting [21]). Moreover, the fold change in experiment [12] (setting [22]) is 1.04 (inactive) and 0.943 (inactive); in experiment [12] (setting [23]), 0.926 and 0.734. For the same compound, the cell count was 11400 and 9750 in experiment [12] (setting [24]); 11000 and 10300 in experiment [12] (setting [25]). In experiment [16], the compound was classed as inactive. Besides, the z-score in [19] (setting [26]) was -0.297 (inactive); in experiment [19] (setting [27]), 0.729; in experiment [17] it was 0.495 (inactive). Besides, in experiment [14], the luciferase signal is 32 AU (inactive).

As for `CCCc1nn(C)c2c(=O)[nH]c(-c3cc(S(=O)(=O)N4CCN(C)CC4)ccc3OCC)nc12`, the parasite load remaining in experiment [18] is 94.8% (inactive) and 65.8% (inactive) and 48% (inactive). Besides, in [18], the viability is 89.3% and 101% and 108%. Further, the inhibition in experiment [10] is 6.7% (inactive). Also, the red/green cell ratio (normalised) in [11] is 0.98 (inactive). Also, the values for the normalised cell number in experiment [11] (setting [20]) and in experiment [11] (setting [21]) were 1.05 and 1.03, respectively. The cell count in experiment [12] (setting [24]) is 10500 and 7310 and 9670. Moreover, the call in [16] was inactive. Further, the z-score in experiment [19] (setting [26]) is -0.38 (inactive) and -0.0288 (inactive) and 1.25 (inactive); in experiment [19] (setting [27]), -0.0156 and 0.388 and 1.37; in experiment [17] it was 0.235 (inactive) and 0.33 (inactive). Moreover, the remaining NAD in [13] was 10 nM (inactive). Besides, in [14], the luciferase signal is 60 AU (inactive).

As to `CC(=O)N[C@@H](CC(=O)O)C(=O)N[C@@H](CCC(=O)O)C(=O)O` (Ac-Asp-Glu-OH), the inhibition in [1] is 12.9%; in [10], -7.58% (inactive). This compound displayed a score in experiment [2] of 1.12. The compound further came in with a rescue above control in [3] of 7.68. Moreover, the cytochrome c release ratio in experiment [4] was found to be 1.15. This compound also yielded an inhibition of aggregation in experiment [5] of 1.96%. In [6], the glutamate uptake change amounted to 0%. Moreover, the inclusion score in experiment [7] worked out at 2. This compound registered an aggregation suppression score in experiment [8] of 1.06. In addition, the survival in experiment [9] is 16.7 (inactive). Besides, in [11], the red/green cell ratio (normalised) was 0.86 (inactive). For the same compound, the normalised cell number in experiment [11] (setting [20]) amounted to 1.17; in experiment [11] (setting [21]), 1.01. The values for the fold change in experiment [12] (setting [22]) and in experiment [12] (setting [23]) were 0.963 (inactive) and 0.542, respectively. Besides, the cell count in [12] (setting [24]) is 8810; in experiment [12] (setting [25]) it was 9150. In experiment [17], the z-score was -0.67 (inactive).
